Reference: PubChem BioAssay (EPA / NIEHS)
Several values for one entry are separate records, joined by “and”; a condition that tells them apart may be missing. Equal entries are not always repeated. Inconclusive results are not listed. The source holds several records for some structures; these can differ, active in one and inactive in another. Activity calls are given as the source filed them. Rule for the calls: active = hit-call score of the fitted dose curve at least 0.9, where 1 is the maximum; inconclusive = response in the unintended direction; inactive = score below 0.9.

Molecular target: Retinoic acid receptor RXR-alpha (Homo sapiens) (UniProt P19793)
Experiment: OT_NURR1_NURR1RXRa_0480: Odyssey Thera (OT) 8-hour HEK293T Protein Complementation Assay for Nurr1/retinoid X receptor (RXR) (AID 2283385)
Experimental: OT_NURR1_NURR1RXRa_0480 is a cell-based assay that uses HEK293T, a human kidney cell line, with measurements taken at 8 hours after chemical dosing in a 384-well plate.OT_NURR1_NURR1RXRa_0480 is one of one assay component(s) measured or calculated from the OT_NURR1_NURR1RXRa_0480 assay. It is designed to make measurements of protein fragment complementation, a form of binding reporter, as detected with fluorescence intensity signals by Protein-fragment Complementation technology.Data from the assay component OT_NURR1_NURR1RXRa_0480 was analyzed into 1 assay endpoint. This assay endpoint, OT_NURR1_NURR1RXRa_0480, was analyzed in the positive analysis fitting direction relative to DMSO as the negative control and baseline of activity. Using a type of binding reporter, measures of receptor for gain-of-signal activity can be used to understand the binding at the pathway-level as they relate to the gene RXRA. Furthermore, this assay endpoint can be referred to as a primary readout, because the performed assay has only produced 1 assay endpoint. To generalize the intended target to other relatable targets, this assay endpoint is annotated to the nuclear receptor intended target family, where the subfamily is non-steroidal.
Protein-fragment complementation assay, or PCA, is a method for the identification and quantification of protein-protein interactions. In the PCA, the proteins of interest ("bait" and "prey") are each covalently linked to fragments of a third protein (e.g. DHFR, which acts as a "reporter"). Interaction between the bait and the prey proteins brings the fragments of the reporter protein in close proximity to allow them to form a functional reporter protein whose activity can be measured.

Sequence of Retinoic acid receptor RXR-alpha (Homo sapiens) (P19793 whole entry, looked up): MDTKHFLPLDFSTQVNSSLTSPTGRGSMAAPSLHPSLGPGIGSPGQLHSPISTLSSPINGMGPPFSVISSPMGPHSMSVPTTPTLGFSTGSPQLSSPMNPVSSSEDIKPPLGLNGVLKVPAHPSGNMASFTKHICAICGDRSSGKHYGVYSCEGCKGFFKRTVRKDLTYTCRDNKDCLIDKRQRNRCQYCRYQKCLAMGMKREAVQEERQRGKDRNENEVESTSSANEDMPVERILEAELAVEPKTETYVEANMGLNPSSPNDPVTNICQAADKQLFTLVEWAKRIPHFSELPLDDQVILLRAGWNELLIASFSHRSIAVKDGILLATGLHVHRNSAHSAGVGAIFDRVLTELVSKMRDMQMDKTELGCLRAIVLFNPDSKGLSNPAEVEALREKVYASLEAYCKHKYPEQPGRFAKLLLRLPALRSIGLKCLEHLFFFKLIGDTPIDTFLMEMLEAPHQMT

SMILES | outcome | AC50
CCCSP(=O)(OCC)Oc1ccc(Br)cc1Cl (stereo not given) | inactive | 44 µM (active)
CC(Oc1cccc(Cl)c1)C(=O)O (stereo not given) | inactive | 
CCC(=NOC/C=C/Cl)C1=C(O)CC(C2CCOCC2)CC1=O (stereo not given) | inactive | 
CCOP(=S)(OCC)SCCSCC | inactive | 
CCCCOC(=O)c1ccccc1C(=O)O | inactive | 
CCc1cccc(C)c1N(C(=O)CCl)C(C)COC (stereo not given) | inactive | 
CCOP(=O)(SC(C)CC)N1CCSC1=O (stereo not given) | inactive | 
CN(C)[C@@H]1C(=O)C(C(N)=O)=C(O)[C@@]2(O)C(=O)C3=C(O)c4c(O)cccc4[C@@](C)(O)[C@H]3[C@H](O)[C@@H]12 | inactive | 50 µM (active)
COP(=O)(OC)C(O)C(Cl)(Cl)Cl (stereo not given) | inactive | 
Cc1ccn2nc(S(=O)(=O)Nc3c(F)cccc3F)nc2n1 | inactive | 
CSc1nc(NC(C)C)nc(NC(C)C)n1 | inactive | 
Nc1nc(N)nc(NC2CC2)n1 | inactive | 
CNC(=O)ON=C(SC)C(=O)N(C)C | inactive | 
CCOP(=S)(Oc1cnc(C(C)(C)C)nc1)OC(C)C (stereo not given) | inactive | 73.2 µM (active)
C[N+]1(C)CCCCC1 | inactive | 
C#CCC1=C(C)C(OC(=O)C2C(C=C(C)C)C2(C)C)CC1=O (stereo not given) | inactive | 66.7 µM (active)

SMILES | outcome | AC50
CCCCSP(=O)(SCCCC)SCCCC | inactive | 68.9 µM (active)
C[Si](Cn1cncn1)(c1ccc(F)cc1)c1ccc(F)cc1 | inactive | 
CC(COc1ccc(Oc2ccccc2)cc1)Oc1ccccn1 (stereo not given) | inactive | 63.2 µM (active)
CON=C(C(=O)OC)c1ccccc1CON=C(C)c1cccc(C(F)(F)F)c1 | inactive | 17.4 µM (active)
CCC(CC)Nc1c([N+](=O)[O-])cc(C)c(C)c1[N+](=O)[O-] | inactive | 
COc1ccc(C(=CC(=O)N2CCOCC2)c2ccc(Cl)cc2)cc1OC | inactive | 
S=C1NCCN1 | inactive | 
CCOP(=S)(OCC)OC(Cl)C(Cl)(Cl)Cl (stereo not given) | inactive | 80.9 µM (active)
COc1cccc(C(=O)NN(C(=O)c2cc(C)cc(C)c2)C(C)(C)C)c1C | inactive | 
COc1cc(OC)nc(Sc2cccc(Cl)c2C(=O)O)n1 | inactive | 
CC1(C(=O)Nc2ccc(O)c(Cl)c2Cl)CCCCC1 | inactive | 
CCNc1nc(Cl)nc(NC(C)(C)C#N)n1 | inactive | 
C=C(C)[C@H]1Cc2c(ccc3c2O[C@@H]2COc4cc(OC)c(OC)cc4[C@@H]2C3=O)O1 |  | 16 µM (active) and 12.6 µM (active)
O=c1ccc(=O)[nH][nH]1 | inactive | 
CCCCOC(=O)[C@@H](C)Oc1ccc(Oc2ccc(C#N)cc2F)cc1 | inactive | 13.5 µM (active)
